A selection: hits, their analogues and other compounds. The true share with any hit is near 7.2%.
FMDV inh = blocks foot and mouth disease virus | FMDV antiviral cell-based qHTS | Potency, µM (highest dose often 57.9 µM), inactives show top-dose activity change, negative = inhibition, usual class: inhibitors | 410,000 compounds, 1.2% hits | AID 1159524; calls by dose curve; tested in HEK293T cells; note: read-out not given here; nearly all actives have a fitted effect of over 45% in size
Marburg entry inh = Marburg virus entry inhibition; Marburg virus pseudotyped entry inhibition, cell reporter; Potency, µM (series often up to 37.8 µM), for inactives: at the top dose activity change, negative = inhibition, actives largely listed as inhibitors; 300,000 compounds, 1.8% hits; AID 540276; calls by dose curve; tested in HEK293 cells
Lassa entry inh = Lassa virus entry inhibition; Lassa virus pseudotype entry inhibition, cell reporter; 300,000 compounds, 1.2% hits; Potency, µM (series often up to 37.9 µM), without a hit: at the highest dose activity change, negative = inhibition, usual class: inhibitors; calls by dose curve; tested in HEK293 cells; note: nearly all actives have a fitted effect of over 50% in size
RE007 growth inh = less growth of the S. pombe RE007 Vpr strain; S. pombe RE007 Vpr strain, BacTiter-Glo ATP luminescence, 24 h; Potency, µM (titrated, usually from 92.2 µM), for inactives: top-dose activity change, negative = less growth, hits mostly inhibitors; 360,000 compounds, 0.21% hits; active = well fitted falling curve with a large enough effect; inconclusive = small, poorly fitted or top-dose-only effect; inactive = no such curve, though single readings can be large or run the other way; note: nearly all actives have a fitted effect of over 50% in size
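Fission yeast strain RE007, carrying one chromosomally integrated HIV-1 vpr copy, was seeded at OD 0.01 in PMG+AL medium with 23 nL pinned compound. After 24 h at 30 °C and 99% humidity, viability was read by BacTiter-Glo luminescence.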
Sm TGR inh = S. mansoni TGR enzyme inhibition. 360,000 compounds, 3% hits. AID 485364. Potency, µM (series often up to 114 µM), without a hit: top-dose activity change, negative = inhibition, hits mostly inhibitors. purified TGR, DTNB reduction, TNB absorbance 405 nm. Q962Y6; note: nearly all actives have a fitted effect of over 60% in size
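First, TGR (20 nM dispensed) and NADPH were mixed with compound. Second, a 15 min room-temperature incubation followed. Third, further NADPH and then DTNB were added to start the reaction. Finally, TNB absorbance was monitored kinetically.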
HCV inh = inhibitors of hepatitis C virus infection; AID 651820; Potency, µM (top dose mostly 41.8 µM), for inactives: at the top dose activity change, negative = inhibition, usual class: inhibitors; 340,000 compounds, 3.4% hits; Huh7.5.1 HCVcc-Cre infection, luciferase reporter, 44 h
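A cell-based infection assay in which seeded cells (1,000 per well) receive test compound after 4 h, are inoculated with HCVcc-Cre at approximately 0.5 moi, and are incubated 44 h before luminescence detection.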
An asterisk follows results filed as active; i = inactive; ? = inconclusive; nt = not tested or not shown; [ ] = remark or other dose. Unless noted, calls come from the whole dose curve; as a rule, active = well fitted curve in the direction sought with a large enough effect; inconclusive = small, poorly fitted or top-dose-only effect, or another doubt; inactive = no such curve, though single readings can be large; an effect the other way counts as inactive or inconclusive. % is set by controls: 0 for no effect and ±100 for the full control effect; potency is the fitted concentration of half-maximal effect.

SMILES	FMDV inh	Marburg entry inh	Lassa entry inh	RE007 growth inh	Sm TGR inh	HCV inh
CC(=O)C1(C)CC2(CC(C)(C)OC2=O)C(=O)O1 (stereo unspecified)	-7%	nt	nt	nt	nt	nt
Cn1c(C(=O)NCc2ccccc2F)cc2oc3ccccc3c21	25%	?	nt	nt	1%	nt
COc1ccc(N2CCN(CC(=O)c3ccc(Cl)cc3)CC2)cc1	20%	nt	nt	1%	11µM*	4%
O=C1CN(C(=O)CNCc2cccc(Cl)c2)c2ccccc2N1	-5%	nt	nt	-15%	45µM*	8%
Fc1ccc(N=C2NN=C(c3cc(F)ccc3F)CS2)cc1	23%	?	?	-27%	-13%	?
CC(=O)Nc1ccc(N=Cc2c(O)n(Cc3ccco3)c(=O)[nH]c2=O)cc1	-19%	-6%[46.1 µM]	20%	-9%	25µM*	15%
COc1ccc2[nH]c(=O)c(CN(Cc3cccs3)S(=O)(=O)c3c(C)ccc4nsnc34)cc2c1	19%	?	13µM*	-1%	-9%	11µM*
COc1ccc(CNS(=O)(=O)c2ccc(N3CCCCS3(=O)=O)cc2)cc1	-25%	nt	-18%[46.1 µM]	nt	0%	nt
CC(C(=O)O)N1C(=O)/C(=C/C=C/c2ccco2)SC1=S (stereo unspecified)	5%	?	-12%	11%	7.1µM*	9%
Cc1ccc(/C=N/n2c(-c3ccccn3)n[nH]c2=S)o1	12%	nt	nt	10%	45µM*	5%
CC1(c2nnc(-c3ccc(Cl)cc3)o2)CC(c2ccc([N+](=O)[O-])cc2)=NO1 (stereo unspecified)	-26%	nt	nt	-18%	-10%	4%
CC(=O)N1c2ccc(S(=O)(=O)N3CCC(C(=O)Nc4ccc(C)cn4)CC3)cc2CC1C (stereo unspecified)	?	nt	nt	5%	-9%	11µM*
CCC(c1nnnn1C(C)(C)C)N1CCN(c2cc(Cl)ccc2C)CC1 (stereo unspecified)	-1%	10µM*	13µM*	-5%	5%	-18%
Cc1c(C(=O)NCC2CCCN(C)C2)cnn1-c1ncc2c(n1)-c1ccccc1CCC2 (stereo unspecified)	0%	nt	nt	nt	nt	nt
CCc1nc2c(OCC(=O)c3ccc(F)cc3)cccn2c1N(C)C(=O)c1ccc(OC)cc1	-11%	nt	nt	-18%[18.4 µM]	nt	nt
CC(C)[C@H]1COCCS(=O)(=O)N1Cc1ccccc1-c1cccc2c1oc1ccccc12	?	?	nt	1%	nt	13µM*
Oc1ccc(C2Nc3cccc4cccc(c34)N2)c(O)c1	-25%	-10%	7%	-22%	50µM*	1%
CN(C)S(=O)(=O)c1cc(NC(=O)CN2CCCc3ccccc32)ccc1Cl	-26%	?	?	7%	?	?
Cc1ccc(OCCCCn2nnc3sc4c(c3c2=O)CCCC4)cc1	-18%	0%[46.1 µM]	-18%[46.1 µM]	nt	0%	nt
CSc1nc2nccc(-c3ccc(-c4ccccc4)cc3)n2n1	-24%	-19%	?	5%	-9%	-14%
CS(=O)(=O)Nc1cccc(C2=NN(S(=O)(=O)c3ccccc3)C(c3ccco3)C2)c1 (stereo unspecified)	4%	1%	-16%	2%	20µM*	-12%
CCN(CC(=O)Nc1cccc(OC)c1)C(=O)c1cccc(S(=O)(=O)N2CCc3ccccc32)c1	13%	?	-20%	3%	2%	-12%
c1ccc(-c2nc3cc4ccccc4cc3[nH]2)nc1	-76%	?	2.2µM*	?	0%	?
COc1cccc(NC(=O)C2CCN(Cc3cnn(-c4ccccc4)c3-n3cccc3)CC2)c1	?	?	?	-2%	3%	11µM*
CCNC(=O)c1c(NC(=O)c2nc(S(=O)(=O)CC)ncc2Cl)sc2c1CCCC2	?	2%[46.1 µM]	7.9µM*	nt	-7%	nt
SMILES	FMDV inh	Marburg entry inh	Lassa entry inh	RE007 growth inh	Sm TGR inh	HCV inh
CCn1c(SCC(=O)NCc2ccco2)nnc1C1CCCC1	-15%	nt	nt	-14%	40µM*	13%
O=C(Nc1nc(-c2ccccc2)cs1)C1CCCN(S(=O)(=O)c2cccc([N+](=O)[O-])c2)C1 (stereo unspecified)	-21%	?	?	-14%	-7%	-29%
C=CCN1c2ccccc2[C@]23CCC(=O)N(CC(=O)OC)C2=NC(C(=O)OC)=C(C(=O)OC)[C@H]13	nt	18%[14.2 µM]	nt	nt	nt	nt
COc1cccc(CNC(=O)C(=O)NCC(c2cccs2)S(=O)(=O)c2cccs2)c1 (stereo unspecified)	?	nt	-13%[46.1 µM]	nt	25µM*	nt
Cn1c(N)c(C(=O)CCl)c(=O)n(C)c1=O	?	nt	nt	-15%	25µM*	27%
CCS(=O)(=O)c1nc(S(=O)(=O)c2ccc(Cl)cc2)c(N2CCC3(CC2)OCCO3)s1	-21%	nt	nt	-10%	-1%	-1%
CCn1cc(Cl)c(C(=O)Nc2ccc3c(c2)OCCO3)n1	-17%	10µM*	?	11%	-4%	-14%
COc1cccc(OCc2cc(C(=O)NCC3CCCCC3)no2)c1	25%	nt	nt	1%	1%	1%
O=C(NC(=S)NCc1ccccc1)c1ccccc1F	46%	12%	3%	-5%[3.69 µM]	?	-7%
CCCCNC(=S)Nc1ccc(F)cc1	28%	-23%	4%	-15%	-3%	4%
Cc1cc(Cl)ccc1N(CC(=O)NCCSCc1ccco1)S(C)(=O)=O	-9%	?	22%	14%	18µM*	9%
CCc1nnc(NC(=O)/C=C/c2ccco2)s1	44%	-2%	nt	-2%	40µM*	6%
Cc1ccc(S(=O)(=O)n2cnc3cc([N+](=O)[O-])ccc32)cc1C	-12%	1%	2%	9%	1%	-17%
CCOC(=O)CC1CCCCN1C(=O)c1ccc2oc(CCc3ccccc3)nc2c1 (stereo unspecified)	1%	nt	nt	-8%	-5%	10µM*
Cc1onc(C(=O)Nc2cccc(C(F)(F)F)c2)c1[N+](=O)[O-]	-25%	nt	nt	-11%	-4%	-4%
Cn1ccnc1SCc1cn2cc(Br)ccc2n1	-26%	6.3µM*	?	-17%	-8%	6%
COc1cc(NS(=O)(=O)c2c(C(=O)N3CCCCC3)c(C)n(C)c2C)cc(OC)c1OC	-12%	nt	5%[46.1 µM]	nt	4%	nt
CCOc1ccc(N(C)S(=O)(=O)c2cc(-c3cc(C)no3)ccc2OC)cc1	-15%	nt	?	0%	22%	?
Cc1ccc2[nH]c3c(c2c1)CN(C(=O)CN1CC(C)OC(C)C1)CC3 (stereo unspecified)	-11%	6%	-15%	-1%	40µM*	0%
O=C(CSc1ccc(Cl)cc1)N/N=C/c1ccc([N+](=O)[O-])o1	-12%	nt	nt	-6%	5.6µM*	-16%
CC(=O)NCCNc1nc(-c2cccnc2)nc2ccccc12	-6%	nt	nt	nt	nt	nt
